The list is not random: actives were taken first. Their share in the collection is about 9.4%.
SMN2 splice up – SMN2 splice variant enhancement; HEK293 SMN2-luciferase splicing reporter, luminescence, 30-36 h; Potency, µM (titrated, usually from 46.1 µM), for the others: at the top dose activity change, positive = activation, hits mostly activators; 210,000 compounds, 2.8% hits; note: % of control where 0% means no effect; nearly all actives have a fitted effect of over 55% in size
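qHTS luciferase splicing reporter: luminescence rises when SMN2 exon 7 is included in transfected HEK293 cells. Compound exposure lasted 30-36 h at 37C, with 4.5 mM final sodium butyrate as control, followed by a ONE-Glo read.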
ELG1 DNA repair – inhibitors of ELG1-dependent DNA repair in HEK293T cells; 330,000 compounds, 2.3% hits; AID 504467; HEK293T ELG1-luciferase reporter, luminescence, 16 h; DNA damage induced by 5-fluorouridine; Potency, µM (highest dose often 46.1 µM), for the others: top-dose activity change, negative = inhibition, hits mostly inhibitors; note: % is set by controls: 0 for no effect and ±100 for the full control effect; nearly all actives have a fitted effect of over 55% in size
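5-Fluorouridine DNA damage + compound/DMSO, 2,000 cells/well, 16 h, 37 °C/5% CO2. ONE-Glo, 30 min RT, luminescence. Readout = decrease in reporter signal.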
NPC1 prom act – activates the NPC1 promoter; AID 485313; 320,000 compounds, 2.4% hits; Potency, µM (doses to about 9.22 µM), inactives show top-dose activation, actives largely listed as activators; Huh7 NPC1 promoter luciferase reporter, 24 h; note: % of control where 0% means no effect; nearly all actives have a fitted effect of over 60% in size
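Luminescence from an NPC1 promoter-driven luciferase reporter in stably transfected Huh7 cells was measured after 24 h compound treatment at 37 °C, followed by 10 min ambient incubation with luciferase detection reagent.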
ELG1 genotox – induces genotoxicity in HEK293T cells with luciferase-tagged ELG1. Potency, µM (top dose mostly 46 µM), for inactives: at the top dose activity change, positive = activation, most hits filed as activators. 330,000 compounds, 1.3% hits. HEK293T ELG1-luciferase reporter, luminescence, 16 h; note: % of control where 0% means no effect; nearly all actives have a fitted effect of over 60% in size
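Reporter readout depends on ELG1 protein level, which increases with genetic stress. After 16 hr compound exposure at 37 °C, luciferase activity was quantified using ONE-Glo.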
Rab9 prom act – Rab9 promoter activation; Huh7 Rab9 promoter-luciferase reporter, luminescence, 24 h; Potency, µM (top dose mostly 9.22 µM), for the others: at the top dose activation, negative = inhibition, most hits filed as activators; 320,000 compounds, 2.8% hits; AID 485297; note: % of control where 0% means no effect; nearly all actives have a fitted effect of over 60% in size
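Cells were plated at 1500 per well in reduced-serum medium with 10% FBS and left 2 h. Compound in DMSO was then added for 24 h at 37 °C. Reporter signal was read by luminescence after 10 min with luciferase detection reagent.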
FLuc counter – counter-screen for miR-21 project: firefly luciferase inhibitors or activators; 360,000 compounds, 6.9% hits; P08659; purified FLuc, Km substrates, luminescence inhibition; Potency, µM (doses to about 57.5 µM), inactives show at the highest dose activity change, negative = inhibition, hits mostly inhibitors;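 note: plate controls were vehicle for no effect and reference inhibitor for full effect; nearly all actives have a fitted effect of over 55% in size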
Target sequence (P08659 whole entry, looked up): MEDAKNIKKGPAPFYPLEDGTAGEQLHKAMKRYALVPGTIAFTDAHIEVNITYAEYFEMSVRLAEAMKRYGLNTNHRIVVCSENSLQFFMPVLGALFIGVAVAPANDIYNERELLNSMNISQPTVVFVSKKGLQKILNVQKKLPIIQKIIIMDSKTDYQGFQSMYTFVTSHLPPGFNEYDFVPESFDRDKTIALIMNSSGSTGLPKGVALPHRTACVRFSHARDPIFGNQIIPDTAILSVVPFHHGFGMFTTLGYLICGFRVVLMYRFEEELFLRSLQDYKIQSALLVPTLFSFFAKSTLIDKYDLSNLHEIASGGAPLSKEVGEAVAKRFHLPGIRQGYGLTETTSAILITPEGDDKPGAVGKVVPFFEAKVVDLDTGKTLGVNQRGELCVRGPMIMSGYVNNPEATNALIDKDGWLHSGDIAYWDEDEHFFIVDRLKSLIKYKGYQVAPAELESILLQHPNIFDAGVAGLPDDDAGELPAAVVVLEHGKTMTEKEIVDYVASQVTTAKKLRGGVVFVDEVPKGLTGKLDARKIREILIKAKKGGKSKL
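Purified P. pyralis luciferase (10nM final) with 10uM D-luciferin and 10uM ATP (Km levels) in 50mM Tris acetate pH 7.5, 10mM Mg acetate, 0.01% Tween-20, 0.05% BSA; qHTS 6-point titration, ~60 µM downward; luminescence read.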
An asterisk follows results filed as active; u = inconclusive; x = not tested or not shown; [ ] = another dose, or the depositor's remark. Calls come from the whole dose curve; as a rule, active = well fitted curve in the direction sought with a large enough effect; inconclusive = small, poorly fitted or top-dose-only effect, or another doubt; inactive = no such curve, though single readings can be large; an effect the other way counts as inactive or inconclusive. Potency is the fitted concentration of half-maximal effect.

SMILES | SMN2 splice up | ELG1 DNA repair | NPC1 prom act | ELG1 genotox | Rab9 prom act | FLuc counter
Brc1ccc2nc(-c3cccs3)c(NCC3CCCO3)n2c1 (configuration not stated) | x | u | u | -8% | 27% | 12µM*
OCCN1CCN(C(c2ccccc2Cl)c2sc3nc(-c4ccco4)nn3c2O)CC1 (configuration not stated) | x | x | x | x | x | -14%
Cc1oc(-c2ccc(-c3ccccc3)cc2)nc1CN1CCN(CC(=O)N(C)C)CC1 | x | u | u | u | u | 5.4µM*
CCOc1ccc(C(=O)NCC(=O)OCC(=O)Nc2ccccc2OCC)cc1 | 2% | 13% | 1% | 1% | -3% | 24µM*
CCCCN(C)c1nc2c(S(=O)(=O)c3ccc(CC)cc3)nnn2c2ccc(Cl)cc12 | u | x | x | x | x | 3%
CCn1cc(-c2cc(C(=O)O)c3ccccc3n2)cn1 | 3% | 10% | 6% | -9% | 13% | 2.7µM*
O=C(COc1ccccc1C(=O)Nc1ccccc1)c1ccc(F)cc1 | -9% | 3% | -5% | 2% | -2% | 3%
CCc1ccc2oc(C(=O)Nc3nc(-c4ccccc4)ns3)c(C)c2c1 | u | x | x | x | x | 5.4µM*
CC(=O)c1sc2nc(-c3cccs3)ccc2c1N | u | u | 18% | 12µM* | 3.5µM* | 7.6µM*
O=C(CSCc1cccc(F)c1)NCc1ccccc1 | 15% | u | 19% | u | u | u
COc1ccc(NC(C)C(=O)N/N=C/c2ccc([N+](=O)[O-])s2)cc1 (configuration not stated) | -61% | 18µM* | -3% | -11% | 1% | 5%
COc1cccc(N2CCN(C(=O)c3ccc(CS(=O)Cc4ccc(Cl)cc4)o3)CC2)c1 (configuration not stated) | x | 21µM* | -1% | -10% | -1% | 1%
O=C(Cn1c(=O)n(CCc2ccccc2)c(=O)c2cccnc21)Nc1ccc(F)cc1 | -2% | x | x | x | x | -12%
CCN1CCN(c2cc(C)c3cc(NC(=O)CCC(=O)N4CCN(c5ccccc5)CC4)ccc3n2)CC1 | x | -19% | -5% | -3% | 2% | u
Cc1cc(NC(=O)NC(=O)c2ccccc2)no1 | x | u | 4µM* | 15µM* | 2.5µM* | u
Cc1ccc(C(=N)c2ccccc2Cc2cccc3ccccc23)c2ccccc12 | -4%[9.22 µM] | x | x | x | x | x
CCCc1cc2c(cc1NC(=O)c1ccco1)OCO2 | 8% | 2% | -1% | -3% | -6% | -1%
Cc1cc(C(=O)Nc2nnc(C(F)(F)F)s2)no1 | 25% | u | 11% | 17% | 14% | u
Cc1cc(C)c(NC(=O)Cn2c(=O)n(CC3CCCO3)c(=O)c3ccccc32)c(C)c1 (configuration not stated) | -4% | x | x | x | x | 1%
COc1ccc(C(=O)O)cc1NC(=S)NC(=O)c1ccc(-c2ccc(Cl)cc2)o1 | -14% | -1% | -1% | 11% | 1% | 13µM*
CC1CCc2sc(C(=O)NC3CCCCC3)cc2C1 (configuration not stated) | x | u | 1.8µM* | u | 3.5µM* | u
COc1ccccc1C(=O)Nc1cccc2cccnc12 | x | 50% | 24% | 8% | u | 17µM*
O=C1/C(=C\c2cc([N+](=O)[O-])ccc2O)SC(=S)N1Cc1ccc(Cl)cc1 | x | 18µM* | -2% | -16% | -4% | -15%
Cc1ccc(-c2nc3cccnc3s2)cc1NC(=O)Cc1ccccc1 | x | x | x | x | x | 1.1µM*
COc1ccc(CCC(=O)Nc2nc(-c3ccncc3)cs2)cc1 | -11% | -4% | -2% | -5% | 25% | u
SMILES | SMN2 splice up | ELG1 DNA repair | NPC1 prom act | ELG1 genotox | Rab9 prom act | FLuc counter
CCCOC(=O)c1ccc(NC(=O)c2ccoc2C)cc1 | u | u | 3.2µM* | 15% | 1.6µM* | 9.5µM*
COc1cccc(-c2cc(C(=O)O)[nH]n2)c1 | 11% | 15% | -2% | 1% | -7% | -19%
CCOC(=O)c1c(-c2ccc(C)cc2)csc1NC(=O)c1cc(=O)c2cc(C)c(C)cc2o1 | 0% | x | x | x | x | 0%
O=[N+]([O-])c1cc(/C=N/O)ccc1Oc1ccccc1Cl | 1% | 23% | 9% | u | -4%[1.84 µM] | 19µM*
Clc1cccc(CSc2ccc(-c3cccnc3)nn2)c1 | -1% | 6% | -2% | 5% | -2% | u
CCOC(=O)C(CC)Sc1nc2c(c(=O)[nH]c(=O)n2C)n1CCc1ccccc1 (configuration not stated) | -1% | 8.2µM* | 2% | -2% | 16% | -11%
Cc1cccc(NC(=O)CN2C(=O)N/C(=C\c3ccc(N4CCOCC4)cc3)C2=O)c1 | 11µM* | u | u | u | u | 3µM*
CN(C(=O)CSc1nc2ccc(NC(=O)CCc3ccccc3)cc2s1)c1ccccc1 | x | x | x | x | x | -12%
C/C(=N/OC(=O)c1ccc(C)cc1)c1cccs1 | 11% | u | -1% | 1% | 2% | 0.076µM*
Cc1cccc(NC(=O)Nc2cccc(F)c2)n1 | 11% | u | u | u | u | 13µM*
O=C1C(C=NCCN2CCOCC2)=C(O)c2ccccc21 | u | u | -5% | u | 11% | 6µM*
CCOC(=O)Nc1ccc2c(COC(=O)CNS(=O)(=O)c3cccc(Br)c3)cc(=O)oc2c1 | 10% | u | -5% | u | -1% | -1%
NNC(=O)[C@@H](O)[C@H](O)[C@H](O)CO | -3%[9.22 µM] | x | x | x | x | x
COc1ccc(C(=O)Nc2ccc3cn[nH]c3c2)c(OC)c1 | 13µM* | u | u | u | u | 6µM*
O=C(O/N=C1\CCS(=O)(=O)c2sccc21)c1c(F)cccc1F | -6% | 2% | -9% | -2% | -16% | 4.8µM*
COc1cc(OC)c(NC(=O)c2csc3c2CCC(C)C3)cc1Cl (configuration not stated) | 16% | x | x | x | x | u
Cc1ccc(C(=O)CSc2n[nH]c(C)n2)cc1 | 6% | u | 13% | u | 13% | u
OC[C@H](O)[C@H](O)[C@@H](O)[C@@H](O)[C@@H]1SC(c2ccccc2)=NN1c1ccccc1 | x | u | -2% | -5% | -2% | -11%
CC(=O)N1CCc2cc(S(=O)(=O)NCCC(=O)Nc3ccc4c(c3)OCCO4)ccc21 | u | u | 26% | u | 26% | 15µM*
COc1cc(OC)c(NC(=O)CSc2nccn2C)cc1Cl | -9% | x | x | x | x | 1%
COc1ccccc1NC(=O)CSc1oc(-c2cccs2)nc1S(=O)(=O)c1ccccc1 | -2% | x | x | x | x | 2%
COc1ccc2[nH]cc(CCNC(=O)Nc3cc(C)cc(C)c3)c2c1 | x | x | x | x | x | 2%
O=c1c2c3c(sc2ncn1/N=C/c1ccncc1)CCCC3 | 4% | -7% | 0% | -2% | 0% | u

Source: PubChem (National Center for Advancing Translational Sciences (NCATS))
